Experimental data reported in the supplement of paper PMC11417369.
± gives the standard deviation of the averaged measurements. In all, about 25,000 sequences were measured (“ln(normalized median fluorescence intensity)”: median about 7.9, highest 2% from about 11 on). The list comes from a sample in which the highest values are over-represented; it also holds similar and randomly drawn sequences.

The sequences below were run on PfAP2-I AP2 domain 3 (GST-tagged) (assay: gcPBM binding intensity (ln(normalized median fluorescence intensity)); higher = stronger DNA binding).
Method in brief: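 Alexa488 anti-GST antibody, scanned at 488 nm, detected GST-tagged P. falciparum DNA-binding domains that had been expressed in E. coli and incubated for 1 h on an Agilent 4 × 180k array. The array carried primer-extended double-stranded 36-bp intergenic genomic probes and negative controls. Binding intensity is the highest Masliner-normalised natural-log median intensity across replicate spots of either orientation of each probe.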

Sequence | gcPBM binding intensity (ln)
TTCCTGTTAATTACAACACACAATTCTTATTTTATG [CACACA_site6507] | 7.98 ± 0.52
TTCTATTTTTTAAAAGTGCATATTATAAATATATAT | 9.63 ± 0.11
ATAAAATACAAAGGGACACACATATGAGTCTACAAA [CACACA_site3092] | 7.54 ± 0.6
AAAAAAAATTATGAAGTGCATTAGTGAATTTGATTG | 10.9 ± 0.3
GTAATATTAATATAATGTACAAAATGAAACATATAT [XGTACX_site6219] | 7.71 ± 0.57
TATGATGATGAATAACGTACAAAAAAATTAATCACC [XGTACX_site6794] | 8.16 ± 0.49
TTATAAAATATTTATGCATGTGAAGAATATTATAAA [TGCATGCA_site1047] | 8.42 ± 0.34
AATATAAATAATTATACACACTTAATATATATATAC [CACACA_site5533] | 7.9 ± 0.33
AATTATATAAGCCACGCATGTGTGCATAAAAATACA [TGCATGCA_site114] | 11.1 ± 0.34
TTTTATTTTTTTAAATGTACACATATTAATGTAAGG [XGTACX_site319] | 7.92 ± 0.3
TTATAAAAAAAAAAAAAAAAGAAAATGAATTCACGA [CACACA_negctrl_site1248] | 8.19 ± 0.3
TGAGCACAAATACAGGTGCATATAAAATATATGACG | 10.3 ± 0.3
ATATATAACGGGCACACACACATTTACGTATGAATA [CACACA_site1833] | 8.31 ± 0.49
GTTAAAATTTGTCAATGTACAGAAATAATAAAAAAA [XGTACX_site1879] | 7.97 ± 0.62
TATAATATGACAAGAAGTACATATATTTACATATAT [XGTACX_site1571] | 7.54 ± 0.29
AGTAATTATTTTAGAGTGCATAGTTTTTTAATAAAT | 9.54 ± 0.18
ATATATATATATGTAGTGCATTTTATATATAATATT | 9.875 ± 0.035
ATGAAATATTTATTTGTGCACTTAATTTGTTGGAAA | 11.2 ± 0.21
AAATATTATAGCACCACACACTTATTTTATATATAT [CACACA_site5281] | 10.8 ± 0.86
ATTATCAATATGAAGGTGCATTTAAATAATATTTAC | 11.3 ± 0.7
ATTTTTTTACTGTAACCATATTTTTCCCTTTTATTC [CACACA_negctrl_site1143] | 7.95 ± 0.79
TTTTGTAAAAAGAAAAATTAGAATATATCGTATATA [XGTACX_negctrl_site617] | 7.19 ± 0.45
GAAATATAATTTATTACACACATTTTAAAAAAATTC [CACACA_site1087] | 7.74 ± 0.18
TATTTCTTTTGGTTGGTGCATAAAATAATACAATAT [GTGCAC_site9916] | 11.2 ± 0.59

Sequence | gcPBM binding intensity (ln)
AATGCTATCATTAATGCACACATTTAAACTTAATAT [CACACA_site5878] | 11 ± 0.61
TGTTTTATTTTATTAGTGCATTTTTATTTATAATAG [GTGCAC_site9453] | 9.77 ± 0.2
AAAATAAACTATAGTACACACTTATTATTATGAAAT [CACACA_site5488] | 7.92 ± 0.3
ATATTGAAATTAAAAAAATATATGAACAAATGATGA [CACACA_negctrl_site602] | 7.69 ± 0.59
TATGTGTGCAAAAACTGTACACATTAAAGGTATATA [XGTACX_site7627] | 9.32 ± 0.28
TAAATTAATAAACAAGTGCATATATATATATATATA | 10 ± 0.49
TTTTTTTGTTAAAAGGTGCTAATATATATAAGTGCT | 10.1 ± 0.45
TATTATTATTTTATGGTGCAAAAAAAAAAAAAAAAA | 10.9 ± 0.61
CGTTGGTATTAAAAGGTGCAATGAAATAATATATTA | 10.8 ± 0.63
TAAATATATATATAAGTGCATTATATATATATATAA | 11.2 ± 0.57
TTGTTTTTGTTCTTGGGTACTTAAATTATAAATGAT [XGTACX_site113] | 8.07 ± 0.45
ATAACAAAAAAAAAGGTGCTACAAAATGAATAAAAA [GTGCAC_site9659] | 9.12 ± 0.3
GGTGCACCCATATACACACACAAATACAATGATAAA [CACACA_site1132] | 9.99 ± 0.56
TATATAGAAAACAAGGCATGCAAATAACAAATTGTG [TGCATGCA_site473] | 8.32 ± 0.91
TTTGTGTATATATAATGTACATTATATTTTTATTAT [XGTACX_site6506] | 8.13 ± 0.45
GCACACATATAATAATGTACATATATATATTTAAAA [XGTACX_site4561] | 7.96 ± 0.44
AGTTTGCATATGGAAGTGCATTACCTTGAACATCAT | 11.2 ± 0.38
TTTTCATTCTTTTCCTTTGATTTACAATAGTATATT [GTGCAC_negctrl_site687] | 7.72 ± 0.79
ATATAAATACGGTGTGCACACACATAATATATATAT [CACACA_site2271] | 9.52 ± 0.26
TAAAATATGTCATGGGTGCTTCTTTTTATACCTATG [GTGCAC_site9888] | 8.49 ± 0.38
TTTTTTTTTTTTTTTGCACACTTAAATTTGGTGGGG [CACACA_site2344] | 9.89 ± 0.19
TTTTTTTTTTTTGTAATACACACCACTATATGTTAT [CACACA_site1844] | 8.15 ± 0.73
GTAATATCAATATAAAGTACACACTATAGTATGTAT [XGTACX_site4714] | 7.66 ± 0.49
TTTCTTCGAAATAGAACACTTGTGCAAAATAAGCAA [XGTACX_negctrl_site361] | 9.9 ± 0.23

Sequence | gcPBM binding intensity (ln)
AAACAAAAAATATATACACACTAAACATAAAAAAAA [CACACA_site4185] | 7.81 ± 0.65
TCTAATAAAATAAATACATGCATACATACATACATA [TGCATGCA_site895] | 7.76 ± 0.63
ATCTATATTATTTCTACACACATATCTATAATATGT [CACACA_site7561] | 7.85 ± 0.72
TTATATCAAGGGAATGCATGCATATCGTTTTGTATT [TGCATGCA_site327] | 7.68 ± 0.88
TGAATTTAGATATATACACACAAAAGTATATACAAT [CACACA_site2804] | 7.53 ± 0.54
TCGTGCATAAATCATACACACACACCGATATATATA [CACACA_site8767] | 11.3 ± 0.67
AATATATTGCACCATTGGACCTGAATAATTCTTCCA [CACACA_negctrl_site1071] | 11.8 ± 0.81
AAAGAAAACGGACTTTGTACTTAAATATAATATAAA [XGTACX_site8585] | 7.69 ± 0.34
TATATGTATGTTTGTGTGCACACATAAATATTATAT | 9.79 ± 0.042
GAGTGAAATATGCAAACACACACGAGAAAAATGTAT [CACACA_site3196] | 8.09 ± 0.85
TTTTCATATTATAGTGCACACAAAAATATATATATG [CACACA_site8929] | 11.5 ± 0.47
ACAAAACTCTTTAATTGTACAAATATAATATAAAAA [XGTACX_site5690] | 7.74 ± 0.63
TAAATGAAAATATGTACACACTTGAAAACTTTTATG [CACACA_site7388] | 7.84 ± 0.45
TATATTAATAAAGGTACTACACGGAAATGGAAATAT [XGTACX_site7760] | 8.58 ± 0.67
TCTTTCAATATTAATGCATGTTAATAATAAATTTTA [TGCATGCA_site448] | 7.96 ± 0.57
AAAGAAAATAACAAAATTTTGAAAACATCACATTCG [CACACA_negctrl_site89] | 7.63 ± 0.69
ATATAAAATATGAGTAGTACATATTTTCTCATCTTA [XGTACX_site8595] | 7.55 ± 0.38
AAATCACATAAAACATAATCAAATGAAATATAATCA [CACACA_negctrl_site123] | 7.38 ± 0.6
TACTGCCTTCCATACCCACACACTTCCCATATATTT [CACACA_site2705] | 8.44 ± 0.69
ACAATATGCAAAAAGTGTACACATTCATTTATATAA [XGTACX_site1061] | 8.34 ± 0.32
TTTTTTTTTTTTTTTTGTACTTATAAAATAACATGT [XGTACX_site134] | 8.13 ± 0.82
GATTAACAACATATTAGTACATATATTATATATATA [XGTACX_site7646] | 8.61 ± 0.23
TAAATATATTTCATGACATGCAACTTGTTTTTTTGT [TGCATGCA_site456] | 7.63 ± 0.7
ATTTTTTAAAATATTTGTACATATATAATGCATATA [XGTACX_site7026] | 8.17 ± 0.17

Sequence | gcPBM binding intensity (ln)
TGGTTTATTTATTAAGTGCATAAATGCAATATATAT | 10.6 ± 0.44
AAAGAAATAAGGTGCACACATATACATATATATATA [CACACA_site429] | 10.3 ± 0.29
TAATTATGCCAACACACACACACACCCAACTAAAAA [CACACA_site8823] | 8.22 ± 0.25
AACCTTACACAAGGGGTGCAATATTATTTCGATAAA [GTGCAC_site9600] | 11.5 ± 0.66
AAAGTGTTAACCTAATCTTTAGTTTTTAAACAATAT [CACACA_negctrl_site841] | 7.49 ± 0.59
TTGTTTGATATCTTTGTCACGAAAAAAATATATATA [GTGCAC_negctrl_site54] | 7.83 ± 0.64
AATGCTATCATTAATGCACACATTTAAAATTAATAT [CACACA_site3548] | 11 ± 0.55
ATATTTTCTTTTTAAAGTACATATTTGATTACAATA [XGTACX_site8414] | 7.66 ± 0.5
TAAGTAATAGTTTGTGCACACTCAAGTATATCATAT [CACACA_site4035] | 10.8 ± 0.28
AAATGAATATTCATAGTGCAATATATAAATGAAAAT | 11 ± 0.38
TTTTAAAGAAAATATTTTATCATTATTTTTTGTACT [CACACA_negctrl_site1648] | 7.41 ± 0.57
TAAAAAATTTTCGCGTGTACGCAAGAAAAAAAAAAT [XGTACX_site3058] | 8.04 ± 0.72
ATATATTTTATATGTGTGCACTATATATATATATAT | 11.4 ± 0.3
ATTCAATATATATACACACACACTTTTAATAATTAA [CACACA_site3770] | 8.1 ± 0.43
CAAGCACAGAAACACACACACACACCGACACAGACA [CACACA_site4359] | 8.11 ± 0.24
ATGTATATATATATATGTACTAATTAGTAATTTACG [XGTACX_site6276] | 7.87 ± 0.32
TATATTATATATATACTGCACTGTTTTACAAAATTA | 10.8 ± 0.57
CGATTTTTTAAGTTTGTGCACTTAAAAACTATAACA | 10.9 ± 0.54
TTCATTAAATAGAACAAAATAATAATATAACAACAA [GTGCAC_negctrl_site116] | 7.74 ± 0.53
TATTAATTTAAATGGGTGCAAAACCTATATAAATAT | 10.6 ± 0.55
AACTCATAGCGGTGTGCACACAAAAAATTAAAAAAA [CACACA_site3033] | 9.9 ± 0.2
TCGAACATTAACATAACACACATATATATATATATA [CACACA_site2900] | 9.27 ± 0.29
